Measurements published in PubChem BioAssay.
Calls of active or inactive are those of the source.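 Rule for the calls, unless noted: active = NADPH fluorescence slope more negative than the mean of all samples by about 3 SD, 99.7% confidence; inactive = the rest.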

Columns and labels:
[1] = inhibitors of TNFa-induced NFkB p65 translocation, primary screen, imaging, HUVEC, MLSMR starter and 10KST1 sets (AID 438;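 active = inhibition above 20% together with a positive visual image hit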;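 note: compound added about 3h40 before a 20 min TNFalpha stimulation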;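 for inhibition: signal is the nuclear over cytoplasmic p65 intensity ratio per well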); details: HUVEC TNFa-induced p65 nuclear translocation; cell count: measured here: nuclei count (cytotoxicity indicator), at 2.08 µM; inhibition: at 2 µM, stronger effect = higher value, 0% TNFa-plus-vehicle, 100% no-TNFa wells
[2] = inhibitors of mutant huntingtin aggregation, primary screen, imaging, exon1htt(103Q)mCFP cells, high-content imaging (AID 483;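 active = visual image review flags a hit and inhibition of aggregation exceeds 20%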;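 note: compound exposure lasted 3 days before fixation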;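 for nuclei count: percent of the per-plate median nuclei count of sample wells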); details: exon1htt(103Q)mCFP cell line, aggregate imaging, at 2 µM; inhibition of aggregation: stronger effect = higher value; nuclei count: measured here: cell count, toxicity
[3] = inhibitors of E-selectin induction by TNFa, primary screen, imaging, HUVEC, immunofluorescence, MLSMR starter and 10KST1 sets (AID 487;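 active = visually confirmed hit in the image check and inhibition above 20%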;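 for inhibition: signal is fraction of cell area covered by stained E-selectin grains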;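 for nuclei count: 100% = median nuclei count of all wells on the same plate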); details: HUVEC TNFalpha-induced E-selectin immunofluorescence imaging, at 2 µM; inhibition: stronger effect = higher value; nuclei count: measured here: cell number, toxicity
[4] = target: Voltage-gated potassium channel subunit beta-2 (Rattus norvegicus) (UniProt P62483); test: KvBeta enzyme negative modulators, primary screen, biochemical, NADPH fluorescence (AID 622;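 active = fluorescence slope higher than the sample average by over 3 SD, cut at about -0.22 in these data, passing the limit was not always enough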;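 note: slope of raw intensity against log time taken from 70 to 1610 s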); details: recombinant KvBeta, 4-cyanobenzaldehyde reduction, at 10 µM, stronger effect = higher value
Voltage-gated potassium channel subunit beta-2 (Rattus norvegicus), sequence (P62483 whole entry, looked up): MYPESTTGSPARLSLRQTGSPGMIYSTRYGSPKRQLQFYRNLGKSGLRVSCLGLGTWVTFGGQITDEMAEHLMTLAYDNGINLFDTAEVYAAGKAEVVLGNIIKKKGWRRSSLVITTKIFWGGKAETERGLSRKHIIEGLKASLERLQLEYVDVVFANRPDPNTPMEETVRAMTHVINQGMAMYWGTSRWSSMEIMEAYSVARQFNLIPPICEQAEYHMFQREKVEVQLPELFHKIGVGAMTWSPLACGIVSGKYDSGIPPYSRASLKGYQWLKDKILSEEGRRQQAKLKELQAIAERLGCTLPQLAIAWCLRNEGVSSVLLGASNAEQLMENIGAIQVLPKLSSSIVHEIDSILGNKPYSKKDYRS

[5] = target: Voltage-gated potassium channel subunit beta-2 (Rattus norvegicus) (UniProt P62483); test: KvBeta positive modulators, primary screen, biochemical, NADPH fluorescence (AID 623); details: Recombinant KvBeta, NADPH fluorescence decrease slope, 10 min; at 10 µM; stronger effect = lower value;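 note: fluorescence intensity change per second fitted from 20 to 320 s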
[6] = target: Alpha-2C adrenergic receptor (Homo sapiens) (UniProt P18825); test: modulators of alpha2C/GIRK thallium flux, primary screen, cell-based, HEK293 alpha2C/GIRK1/2 (AID 624;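 active = fluorescence slope after compound addition differing from the mean of all screened samples at 99.7% confidence, in either direction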;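 note: slope of fluorescence ratio to pre-addition baseline per second over 15 to 24 s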); details: thallium flux BTC fluorescence, at 10 µM, actives lie on both sides
Alpha-2C adrenergic receptor (Homo sapiens), sequence (P18825 whole entry, looked up): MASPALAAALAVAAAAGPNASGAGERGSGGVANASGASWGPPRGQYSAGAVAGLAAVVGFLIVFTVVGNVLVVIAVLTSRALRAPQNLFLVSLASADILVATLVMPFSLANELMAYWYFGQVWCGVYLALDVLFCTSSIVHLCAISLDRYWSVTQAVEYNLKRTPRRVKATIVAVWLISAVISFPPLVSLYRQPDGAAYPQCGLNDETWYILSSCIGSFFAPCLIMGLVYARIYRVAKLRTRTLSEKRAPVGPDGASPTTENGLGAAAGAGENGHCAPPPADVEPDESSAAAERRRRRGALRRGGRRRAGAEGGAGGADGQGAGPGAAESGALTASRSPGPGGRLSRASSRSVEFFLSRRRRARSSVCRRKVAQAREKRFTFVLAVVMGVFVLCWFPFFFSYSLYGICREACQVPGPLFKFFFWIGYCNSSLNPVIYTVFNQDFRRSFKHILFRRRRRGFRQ

[7] = inhibitors of Sendai virus-induced IRF3 signaling, primary screen, TLR/RLR signaling modifier project, cell-based, Sendai virus stimulus, luciferase, 10K MLSCN set (AID 602276;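 active = inhibition at or above 50% at 10 µM; inactive = inhibition below 50%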;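 note: firefly luciferase from ISG56 promoter only with Renilla not read in this screen; 0% = Sendai virus plus DMSO and 100% = medium plus DMSO without virus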); details: HEK293 RL24 IRF3 luciferase reporter, at 10 µM, stronger effect = higher value
[8] = inhibitors of poly I:C-induced TLR3 signaling, primary screen, cell-based, poly I:C stimulus, luciferase, 10K MLSCN set (AID 602277;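 active = inhibition of the reporter signal at or above 50%; inactive = inhibition below 50%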); details: HEK293-TLR3 RL24 IRF3 luciferase reporter, at 10 µM, stronger effect = higher value

Structure (SMILES) | cell count [1] | inhibition [1] | inhibition of aggregation [2] | nuclei count [2] [%] | inhibition [3] | nuclei count [3] [%] | fluorescence slope [4] | NADPH fluorescence slope [5] | slope [6] | inhibition [7] | inhibition [8]
Fc1cccc(NCc2cn3ccccc3n2)c1 | 664 | -8% (inactive) | -73.5% (inactive) | 91.8 | -64.2% (inactive) | 120 | -0.209 (inactive) | -1.6e-05 (inactive) | 0.00555 (inactive) | -1.05% (inactive) | -62.5% (inactive)
CC1=CCC2C(=O)N(c3nc(C)cc(C)n3)C(=O)C2C1 (stereo not drawn) | 332 | 4.2% (inactive) | 9% (inactive) | 85.6 | -124% (inactive) | 105 | -0.53 (inactive) | -7.2e-05 (inactive) | 0.00507 (inactive) | 12.7% (inactive) | 21.2% (inactive)
CCc1nnc(NC(=O)c2ccc(COc3ccccc3)o2)s1 | 736 | -49% (inactive) | -1.8% (inactive) | 101 | -18.9% (inactive) | 102 | -0.519 (inactive) | -2.5e-05 (inactive) | 0.00512 (inactive) | -7.49% (inactive) | 3.46% (inactive)
C1CCc2nnc(-c3nnc4n3CCCCC4)n2CC1 | 396 | 3% (inactive) | -5.5% (inactive) | 100 | -3.6% (inactive) | 105 | -0.344 (inactive) | -2.9e-05 (inactive) | 0.00555 (inactive) | 11.6% (inactive) | 10.3% (inactive)
CCOC(=O)Cc1csc(/C(=N/O)C(N)=O)n1 | 638 | 2.7% (inactive) | 0.1% (inactive) | 126 | -62.8% (inactive) | 108 | -0.48 (inactive) | -9.9e-05 (inactive) | 0.00629 (inactive) | 13.2% (inactive) | 15.9% (inactive)
NC(=O)COC(=O)CNC(=O)c1ccc(Cl)cc1 | 450 | 11.7% (inactive) | 4.1% (inactive) | 106 | 20.5% (inactive) | 111 | -0.521 (inactive) | -1.3e-05 (inactive) | 0.00666 (inactive) | 18.5% (inactive) | 17.3% (inactive)
COc1ccc(C(=O)c2ccccc2)c(O)c1 | 585 | -2.6% (inactive) | 6.6% (inactive) | 94.1 | 1.3% (inactive) | 97.5 | -0.443 (inactive) | 2.6e-05 (inactive) | 0.00543 (inactive) | -1.71% (inactive) | -8.45% (inactive)
COc1cc(Br)cc(/C=N/c2ncn[nH]2)c1O | 376 | -8.7% (inactive) | -2.5% (inactive) | 101 | -35% (inactive) | 117 | -0.467 (inactive) | 7.7e-05 (inactive) | 0.00616 (inactive) | 12.8% (inactive) | 24.8% (inactive)
CC1=C(C(=O)NC2CCCC(C)C2C)C2(CCCCC2)OC1=O (stereo not drawn) | 515 | 3.3% (inactive) | 18.1% (inactive) | 64.9 | -37.4% (inactive) | 114 | -0.598 (inactive) | -6.8e-07 (inactive) | 0.00687 (inactive) | -0.153% (inactive) | 17.7% (inactive)
O=C(CSCCSCC(=O)c1ccco1)c1ccco1 | 594 | -6.1% (inactive) | -12% (inactive) | 84.7 | -44.4% (inactive) | 138 | -0.421 (inactive) | -6.5e-05 (inactive) | 0.00644 (inactive) | 7.09% (inactive) | 7.22% (inactive)
Cc1cnc(NC(=O)CSc2nnc(COc3c(C)cccc3C)o2)s1 | 628 | 10.9% (inactive) | -2.5% (inactive) | 103 | -22.4% (inactive) | 121 | -0.537 (inactive) | -4.4e-05 (inactive) | 0.00686 (inactive) | 12.1% (inactive) | 39% (inactive)
COc1ccc(C/C(N)=N/n2cnnc2)cc1Cl | 356 | -3.8% (inactive) | -13.5% (inactive) | 99.1 | -14.7% (inactive) | 107 | -0.447 (inactive) | -3.3e-05 (inactive) | 0.00222 (inactive) | 6.09% (inactive) | 35.6% (inactive)
O=C(C1CC1)N1CCC(c2nc(-c3ccc(S(=O)(=O)NCC4CCCO4)cc3)no2)CC1 (stereo not drawn) | 334 | -3% (inactive) | -20.7% (inactive) | 143 | -43.6% (inactive) | 91.9 | -0.491 (inactive) | 3.5e-06 (inactive) | 0.00666 (inactive) | -27.5% (inactive) | -49.4% (inactive)
Cc1nc2c(-c3ccccc3)c(C)nn2c(C)c1CCC(=O)NCc1ccco1 | 545 | -1.1% (inactive) | -8.9% (inactive) | 84.3 | -61.2% (inactive) | 102 | -0.584 (inactive) | 1.5e-05 (inactive) | 0.00663 (inactive) | 9.03% (inactive) | 31.1% (inactive)
CC(=O)C1=C(C)NC(SCSc2ccccc2)=C(C#N)C1c1cccnc1 (stereo not drawn) | 472 | -0.5% (inactive) | -6.8% (inactive) | 87.9 | -33% (inactive) | 121 | -0.475 (inactive) | -3e-05 (inactive) | 0.00661 (inactive) | 1.86% (inactive) | 0.63% (inactive)
Cc1ccccc1N(C)S(=O)(=O)c1ccc2[nH]cc(C(=O)NCC3CCCO3)c(=O)c2c1 (stereo not drawn) | 523 | -20.4% (inactive) | 17.8% (inactive) | 55 | -52.3% (inactive) | 104 | -0.404 (inactive) | -4.2e-05 (inactive) | 0.00343 (inactive) | -1.58% (inactive) | 14.4% (inactive)
CC1CCC(C(=O)NC(C(=O)NCCN2CCC(C)CC2)C(C)C)CC1 (stereo not drawn) | 256 | -3.9% (inactive) | -5.5% (inactive) | 71.9 | -24.9% (inactive) | 101 | -0.495 (inactive) | 8.5e-05 (inactive) | 0.00683 (inactive) | 19.4% (inactive) | 25.4% (inactive)
CCOC(=O)c1nc2sc3c(c2c(=O)[nH]1)CCCC3 | 763 | -1.6% (inactive) | -9.6% (inactive) | 84.3 | 2.7% (inactive) | 102 | -0.0445 (active) | -1.1e-05 (inactive) | 0.0045 (inactive) | 13.1% (inactive) | 11.2% (inactive)
Cc1nc2cc(-n3ccc(=O)cc3)ccc2n1-c1ccccc1 | 352 | -2.1% (inactive) | 1.3% (inactive) | 98.4 | -286% (inactive) | 113 | -0.407 (inactive) | -3.5e-05 (inactive) | 0.00591 (inactive) | 19.8% (inactive) | 99% (active)
O=C(Nc1ccncc1)C1CCCN(S(=O)(=O)c2cccc3cccnc23)C1 (stereo not drawn) | 686 | 6.8% (inactive) | -328% (inactive) | 4.8 | -46% (inactive) | 104 | -0.548 (inactive) | -3.9e-05 (inactive) | 0.00584 (inactive) | 40.7% (inactive) | 34.4% (inactive)
c1ccc(CNc2c3c(nc4ncnn24)CCCC3)nc1 | 912 | 2.1% (inactive) | -30.3% (inactive) | 102 | -39.1% (inactive) | 111 | -0.542 (inactive) | -9.4e-06 (inactive) | 0.00501 (inactive) | 15.7% (inactive) | 13.9% (inactive)
COc1ccccc1Cn1c(-c2ccco2)nc2nc3ccccc3nc21 | 612 | -10.5% (inactive) | -8.4% (inactive) | 109 | -13.1% (inactive) | 117 | -0.366 (inactive) | -7.7e-06 (inactive) | 0.00597 (inactive) | 1.34% (inactive) | -13.9% (inactive)
Cc1cc(C)nc(NC2=NCC(=O)N2c2ccccc2Br)n1 | 899 | -1.7% (inactive) | -2.1% (inactive) | 92.9 | -29.3% (inactive) | 115 | -0.4 (inactive) | 9.8e-06 (inactive) | 0.00564 (inactive) | 17.3% (inactive) | 40.3% (inactive)
CCN(C1CCCCC1)S(=O)(=O)c1ccc(OC)c(C)c1 | 862 | -3.6% (inactive) | 9.9% (inactive) | 98.1 | -104% (inactive) | 128 | -0.498 (inactive) | -2.3e-05 (inactive) | 0.00415 (inactive) | -0.395% (inactive) | 28.2% (inactive)
COc1ccc(-c2noc(-c3ccccc3C(=O)Nc3cccnc3)n2)cc1OC | 395 | -5.7% (inactive) | -13.9% (inactive) | 103 | -57.8% (inactive) | 115 | -0.458 (inactive) | -3.1e-05 (inactive) | 0.00579 (inactive) | 1.54% (inactive) | 0.376% (inactive)
Cc1cc(C)nc(NC(=O)c2cnc3sccn3c2=O)n1 | 650 | -14% (inactive) | 18.2% (inactive) | 84.7 | -14.9% (inactive) | 110 | -0.528 (inactive) | -3.1e-05 (inactive) | 0.00661 (inactive) | 17.6% (inactive) | 47.4% (inactive)
COC(=O)CN(c1ccc(OC)cc1)S(=O)(=O)c1ccc(OC)c(OC)c1 | 669 | -4.7% (inactive) | -13% (inactive) | 106 | -81.3% (inactive) | 139 | -0.463 (inactive) | -0.000101 (inactive) | 0.00514 (inactive) | 10.6% (inactive) | 23.4% (inactive)
Cc1csc2ncc(C(=O)Nc3ccccc3Cl)c(=O)n12 | 677 | 5.8% (inactive) | -20% (inactive) | 95.1 | -12.3% (inactive) | 116 | -0.486 (inactive) | 5.1e-06 (inactive) | 0.00716 (inactive) | -29% (inactive) | -83.1% (inactive)
